{
  "source": "PubChem BioAssay (NCI)",
  "note": "Compounds without any hit were thinned out: in the full panel of roughly 83,000, 20% have a hit.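 Method: cells in 96-well plates; compound added at one concentration; 48 h incubation; percent growth measured; values under 10 scored active.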 Unmarked numbers belong to inactive results. The source made the active and inactive calls.",
  "data": [
    {"test_system": "SNB-75 CNS", "assay": "NCI-60 one-dose screen, 48 h (100 = growth as untreated, 0 = no growth, -100 = all killed)", "settings": "10 µM unless noted", "units": {"growth": "%"}, "values": [
      {"smiles": "O=C1C(Cl)=C(NCCCN2CCOCC2)C(=O)c2ccccc21", "growth": 78.3},
      {"smiles": "COC(=O)c1cc(-c2ccc(C)cc2)n(C(=O)CSc2nc3sc(C(N)=O)c(C)c3c(=O)n2Cc2ccccc2)n1", "growth": 83.3},
      {"smiles": "COc1cccc(OC)c1OC(=O)c1ccccc1", "growth": 82.5},
      {"smiles": "Oc1ccc2ccccc2c1C1NN=C(c2ccccc2)S1", "note": "(stereo not given)", "growth": 41.8},
      {"smiles": "CCCCC/C=C\\C/C=C/CCCCCCCCNC(=O)Nc1ccc([N+](=O)[O-])cc1", "growth": 103},
      {"smiles": "Clc1ccc(Nc2ccnc(N3CCN(c4ccnc5cc(Cl)ccc45)CC3)n2)cc1", "growth": 27.7},
      {"smiles": "Cc1ccc(S(=O)(=O)N(c2ccc(Cl)cc2)c2ccc(Br)cc2C(=O)O)cc1", "growth": 97.2},
      {"smiles": "CCN1CCN(C(=S)SCC(=O)Nc2nc3ccc(OC)cc3s2)CC1", "growth": 94},
      {"smiles": "Cn1c2ccccc2c2nn(Cc3ccccc3)c(=O)nc21", "growth": 77},
      {"smiles": "Clc1ccc2c(N3CCN(c4ccnc(NC5CCCCC5)n4)CC3)ccnc2c1", "growth": 65.6},
      {"smiles": "COc1ccc(OC2=C(C#N)C(=N)N3c4ccccc4Sc4ccccc4C3N2)cc1", "note": "(stereo not given)", "growth": 69},
      {"smiles": "NC(=S)N/N=C1\\c2ccccc2-c2c(F)c(F)c(F)c(F)c21", "growth": 95.7},
      {"smiles": "NC(=O)c1cc(I)ccc1NC(=O)COc1ccc(Cl)cc1Cl", "growth": 113},
      {"smiles": "CCC12CCC3c4ccc(O)cc4CCC3C1CC(O)C2O", "note": "(stereo not given)", "growth": 65.8},
      {"smiles": "O=C1NC(=O)C(CSc2ccccc2)(c2ccccc2)N1", "note": "(stereo not given)", "growth": 83.9},
      {"smiles": "C=C(C)COC(=O)c1ccccc1C(=O)OCC1(C)CO1", "note": "(stereo not given)", "growth": 92.9},
      {"smiles": "O=c1nc(NO)[nH]c(=O)n1Cc1ccc(F)cc1", "growth": 86.1},
      {"smiles": "NC(=O)c1cc(I)ccc1NC(=O)COc1ccccc1", "growth": 30.8},
      {"smiles": "O=C(Nc1ccccc1O)c1ccc(NS(=O)(=O)c2cccc3cccnc23)cc1", "growth": 48.5},
      {"smiles": "CC(=O)OC[C@H](O)[C@@]1(O)CC[C@H]2[C@@H]3CCC4=CC(=O)CC[C@]4(C)[C@H]3[C@@H](O)C[C@@]21C", "growth": 117},
      {"smiles": "COc1cc(NC(=O)COc2ccccc2)c(C(N)=O)cc1OC", "growth": 17.9},
      {"smiles": "COc1ccc(Nc2[nH]n(C3=Nc4ccccc4Sc4ccccc43)c(=O)c2C#N)cc1", "growth": 67.3},
      {"smiles": "COc1c(Cl)ccc2c(-c3nc4cc(Cl)c(F)cc4s3)cc(=O)oc12", "growth": 69.3},
      {"smiles": "Cn1c2ccc(Cl)cc2c2nn(C(=O)c3ccccc3)c(=O)nc21", "growth": 88.3},
      {"smiles": "COc1ccc(/C=C(\\C#N)c2ccc(OC)cc2)cc1", "growth": 76},
      {"smiles": "CCCCNNC(=O)c1ccc(Br)cc1", "growth": 61.1},
      {"smiles": "CC(=O)c1cc(C)c(OC(=O)c2ccccc2)c(C)c1", "growth": 82.6},
      {"smiles": "Cc1ccc(C(=O)Nc2ccccc2N)cc1", "growth": 82.8},
      {"smiles": "Oc1ccccc1/C=N/Nc1nc2ccccc2s1", "growth": 45.6},
      {"smiles": "COC(=O)c1ccc(C(=O)Nc2ccccc2N)cc1", "growth": 78.4},
      {"smiles": "CCSc1nnc2c3cc(Br)ccc3n(C)c2n1", "growth": 92.6},
      {"smiles": "N#CCCN1CCN(CCC#N)C1=S", "growth": 95.6},
      {"smiles": "COC(=O)/C=C1/CCC2C3CCC4=CC(=O)C(Br)CC4(C)C3C(=O)CC12C", "note": "(stereo not given)", "growth": 70.8},
      {"smiles": "NC(=O)c1cc(Cl)ccc1NC(=O)COc1ccccc1", "growth": 36.5}
    ]},
    {"test_system": "SNB-19 CNS", "assay": "NCI-60 one-dose screen, 48 h (100 = growth as untreated, 0 = no growth, -100 = all killed)", "settings": "10 µM unless noted", "values": [
      {"smiles": "O=C1C(Cl)=C(NCCCN2CCOCC2)C(=O)c2ccccc21", "growth": "91.5%"},
      {"smiles": "COc1cccc(OC)c1OC(=O)c1ccccc1", "growth": "104%"},
      {"smiles": "Oc1ccc2ccccc2c1C1NN=C(c2ccccc2)S1", "note": "(stereo not given)", "growth": "23.6%"},
      {"smiles": "CCCCC/C=C\\C/C=C/CCCCCCCCNC(=O)Nc1ccc([N+](=O)[O-])cc1", "growth": "89.6%"},
      {"smiles": "Clc1ccc(Nc2ccnc(N3CCN(c4ccnc5cc(Cl)ccc45)CC3)n2)cc1", "growth": "58.2%"},
      {"smiles": "Cc1ccc(S(=O)(=O)N(c2ccc(Cl)cc2)c2ccc(Br)cc2C(=O)O)cc1", "growth": "99.9%"},
      {"smiles": "CCN1CCN(C(=S)SCC(=O)Nc2nc3ccc(OC)cc3s2)CC1", "growth": "93.1%"},
      {"smiles": "Cn1c2ccccc2c2nn(Cc3ccccc3)c(=O)nc21", "growth": "106%"},
      {"smiles": "Cn1c2ccccc2c2nn(C(=O)c3ccccc3)c(=O)nc21", "growth": "99%"},
      {"smiles": "COc1ccc(OC2=C(C#N)C(=N)N3c4ccccc4Sc4ccccc4C3N2)cc1", "note": "(stereo not given)", "growth": "97.8%"},
      {"smiles": "NC(=S)N/N=C1\\c2ccccc2-c2c(F)c(F)c(F)c(F)c21", "growth": "89%"},
      {"smiles": "NC(=O)c1cc(I)ccc1NC(=O)COc1ccc(Cl)cc1Cl", "growth": "98.7%"},
      {"smiles": "CCC12CCC3c4ccc(O)cc4CCC3C1CC(O)C2O", "note": "(stereo not given)", "growth": "90.1%"},
      {"smiles": "O=C1NC(=O)C(CSc2ccccc2)(c2ccccc2)N1", "note": "(stereo not given)", "growth": "113%"},
      {"smiles": "C=C(C)COC(=O)c1ccccc1C(=O)OCC1(C)CO1", "note": "(stereo not given)", "growth": "101%"},
      {"smiles": "COc1ccc(NC(=O)COc2ccccc2)c(C(N)=O)c1", "growth": "53.4%"},
      {"smiles": "NC(=O)c1cc(I)ccc1NC(=O)COc1ccccc1", "growth": "43.1%"},
      {"smiles": "O=C(Nc1ccccc1O)c1ccc(NS(=O)(=O)c2cccc3cccnc23)cc1", "growth": "67.9%"},
      {"smiles": "CC(=O)OC[C@H](O)[C@@]1(O)CC[C@H]2[C@@H]3CCC4=CC(=O)CC[C@]4(C)[C@H]3[C@@H](O)C[C@@]21C", "growth": "109%"},
      {"smiles": "COc1cc(NC(=O)COc2ccccc2)c(C(N)=O)cc1OC", "growth": "56%"},
      {"smiles": "COc1ccc(Nc2[nH]n(C3=Nc4ccccc4Sc4ccccc43)c(=O)c2C#N)cc1", "growth": "73.5%"},
      {"smiles": "COc1c(Cl)ccc2c(-c3nc4cc(Cl)c(F)cc4s3)cc(=O)oc12", "growth": "96%"},
      {"smiles": "Cn1c2ccc(Cl)cc2c2nn(C(=O)c3ccccc3)c(=O)nc21", "growth": "105%"},
      {"smiles": "CC(=O)Nc1ccc(S(=O)(=O)N/N=C\\c2ccc(Cl)c(Cl)c2)cc1", "growth": "103%"},
      {"smiles": "COc1ccc(/C=C(\\C#N)c2ccc(OC)cc2)cc1", "growth": "80.5%"},
      {"smiles": "CCCCNNC(=O)c1ccc(Br)cc1", "growth": "76.6%"},
      {"smiles": "CC(=O)c1cc(C)c(OC(=O)c2ccccc2)c(C)c1", "growth": "103%"},
      {"smiles": "Cc1ccc(C(=O)Nc2ccccc2N)cc1", "growth": "81.9%"},
      {"smiles": "Oc1ccccc1/C=N/Nc1nc2ccccc2s1", "growth": "51.4%"},
      {"smiles": "COc1cccc(OC(=O)c2ccccc2)c1OC(=O)c1ccccc1", "growth": "73.5%"},
      {"smiles": "COC(=O)c1ccc(C(=O)Nc2ccccc2N)cc1", "growth": "85.6%"},
      {"smiles": "CCSc1nnc2c3cc(Br)ccc3n(C)c2n1", "growth": "109%"},
      {"smiles": "N#CCCN1CCN(CCC#N)C1=S", "growth": "98.5%"},
      {"smiles": "COC(=O)/C=C1/CCC2C3CCC4=CC(=O)C(Br)CC4(C)C3C(=O)CC12C", "note": "(stereo not given)", "growth": "78.9%"},
      {"smiles": "NC(=O)c1cc(Cl)ccc1NC(=O)COc1ccccc1", "growth": "64.7%"},
      {"smiles": "CN1CCN(CCCn2c3c(sc4ncccc43)c(=O)n3nnc(-c4ccccc4)c23)CC1", "growth": "5.98% (active)"}
    ]}
  ]
}
